Read-out in assay [1]: Interleukin-1 alpha (IL1a), IL1A (gene 3552)
The assay is described as follows: BSK_KF3CT_IL1a: BioMAP Diversity Plus: KF3CT Assay for Interleukin-1 alpha (IL1a) Biomarker Activity (AID 2283070). The settings on record: primary human keratinocytes with fibroblasts; actives raise or lower the signal. Put shortly:
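Chemicals were dosed onto co-cultured human keratinocytes and foreskin fibroblasts, IL-1a was quantified by ELISA at 24 h, and activity was fitted in both directions relative to DMSO controls.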

Read-out in assay [2]: TIMP metallopeptidase inhibitor 2 (TIMP2), TIMP2 (gene 7077)
The assay is described as follows: BSK_KF3CT_TIMP2: BioMAP Diversity Plus: KF3CT Assay for TIMP metallopeptidase inhibitor 2 (TIMP2) Biomarker Activity (AID 2283071). The conditions noted are these: primary human keratinocytes with fibroblasts; actives raise or lower the signal. Put shortly: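 Cells: human keratinocytes co-cultured with foreskin fibroblasts. Treat with chemical, 24 h. Measure TIMP-2 by ELISA; fit curves bidirectionally vs DMSO baseline.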

Read-out in assay [3]: C-C motif chemokine 2 (Homo sapiens) (UniProt P13500)
The assay is described as follows: BSK_KF3CT_MCP1: BioMAP Diversity Plus: KF3CT Assay for Monocyte Chemoattractant Protein 1 (MCP1/CCL2) Biomarker Activity (AID 2283073). The settings on record: primary human keratinocytes with fibroblasts; actives raise or lower the signal. Put shortly: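 ELISA readout of MCP-1 after 24 h chemical dosing of a human skin primary co-culture of keratinocytes and foreskin fibroblasts. Activity was fitted in both directions against DMSO.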

Read-out in assay [4]: Matrix Metallopeptidase 9 (MMP9), MMP9 (gene 4318)
In words: BSK_KF3CT_MMP9: BioMAP Diversity Plus: KF3CT Assay for Matrix Metallopeptidase 9 (MMP9) Biomarker Activity (AID 2283074).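 For AC50: MMP9 protein level quantified by ELISA in the co-culture.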 The conditions noted are these: primary human keratinocytes with fibroblasts; actives raise or lower the signal. Put shortly:
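Human keratinocyte/foreskin fibroblast co-culture; compound added; 24 h; MMP-9 by ELISA; bidirectional fit vs DMSO baseline.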

Read-out in assay [5]: CD40, CD40 (gene 958)
The assay is described as follows: BSK_LPS_CD40: BioMAP Diversity Plus: LPS Assay for CD40 Biomarker Activity (AID 2283076). The conditions noted are these: primary human HUVEC with PBMC; actives raise or lower the signal. Put shortly:
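Cells were dosed, incubated 24 h, then assayed for CD40 by ELISA. Gain or loss of signal was analysed relative to DMSO controls. The culture paired human umbilical vein endothelium with peripheral blood mononuclear cells.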

Read-out in assay [6]: E-selectin (Homo sapiens) (UniProt P16581)
The assay is described as follows: BSK_LPS_Eselectin: BioMAP Diversity Plus: LPS Assay for Eselectin Biomarker Activity (AID 2283077). The conditions noted are these: primary human HUVEC with PBMC; actives raise or lower the signal. Put shortly: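 Primary human vascular co-culture (endothelium plus PBMC) was dosed with chemical, then E-selectin quantified by ELISA at 24 h. Endpoint values derive from bidirectional curve fitting relative to DMSO.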

Read-out in assay [7]: Interleukin-8 (IL8), CXCL8 (gene 3576)
In words: BSK_LPS_IL8: BioMAP Diversity Plus: LPS Assay for Interleukin-8 (IL8) Biomarker Activity (AID 2283078). The settings on record: primary human HUVEC with PBMC; actives raise or lower the signal. Put shortly:
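Readout is IL-8 by ELISA, taken 24 h after compounds were added to LPS-stimulated endothelial/PBMC co-cultures. Both increases and decreases relative to DMSO control were scored through bidirectional fitting.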

Assay [8] is described as follows: BSK_LPS_SRB: Viability Assessment in the BioMAP Diversity Plus: LPS Assay (AID 2283079).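 Note: total protein by sulforhodamine B absorbance as a cytotoxicity measure; measured one day after compound addition; fitted in both directions against DMSO so loss or gain of signal counts.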 The settings on record: primary human HUVEC with PBMC. Put shortly:
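Readout is SRB absorbance at 560 nm (0.1% stain, TCA-fixed parallel cultures) as a total-protein cytotoxicity measure. Cells: primary human umbilical vein endothelium plus peripheral blood mononuclear cells, 24 h after chemical exposure; DMSO served as baseline.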

Read-out in assay [9]: Interleukin-1 alpha (IL1a), IL1A (gene 3552)
In words: BSK_LPS_IL1a: BioMAP Diversity Plus: LPS Assay for Interleukin-1 alpha (IL1a) Biomarker Activity (AID 2283080). The conditions noted are these: primary human HUVEC with PBMC; actives raise or lower the signal. Put shortly:
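ELISA read-out of IL-1 alpha from a human primary vascular co-culture (endothelium plus PBMC) under LPS, sampled 24 hours post-dosing. Activity was fitted in both directions relative to DMSO controls.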

Read-out in assay [10]: Monocyte Chemoattractant Protein-1 (MCP1), CCL2 (gene 6347)
The assay is described as follows: BSK_LPS_MCP1: BioMAP Diversity Plus: LPS Assay for Monocyte Chemoattractant Protein-1 (MCP1) Biomarker Activity (AID 2283081).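 For AC50: secreted MCP-1 protein quantified by ELISA in culture supernatant.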 The conditions noted are these: primary human HUVEC with PBMC; actives raise or lower the signal. Put shortly: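 Human endothelial–PBMC co-cultures were dosed with chemical, then LPS-driven MCP-1 levels were quantified by ELISA at 24 h. Activity in either direction was fitted versus DMSO negative control.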

Assay [11] can be described thus: BSK_LPS_PGE2: BioMAP Diversity Plus: LPS Assay for Prostaglandin E2 (PGE2) Biomarker Activity (AID 2283082).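 For AC50: secreted prostaglandin E2 measured by ELISA in LPS-stimulated co-culture.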 The conditions noted are these: primary human HUVEC with PBMC; actives raise or lower the signal. Put shortly:
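LPS-activated HUVEC/PBMC co-culture; cmpd dosed, 24 h; PGE2 by ELISA; bidirectional fit vs DMSO; SRB (0.1%, TCA-fixed, 560 nm) in parallel plates for overt cytotox.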

Read-out in assay [12]: Macrophage colony-stimulating factor (MCSF), CSF1 (gene 1435)
In words: BSK_LPS_MCSF: BioMAP Diversity Plus: LPS Assay for Macrophage colony-stimulating factor (MCSF) Biomarker Activity (AID 2283083). The settings on record: primary human HUVEC with PBMC; actives raise or lower the signal. Put shortly:
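ELISA readout of M-CSF after 24 h compound exposure in a human endothelial/PBMC co-culture. Activity, in either direction, is fitted relative to DMSO vehicle.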

Read-out in assay [13]: Tissue Factor, F3 (gene 2152)
The assay is described as follows: BSK_LPS_TissueFactor: BioMAP Diversity Plus: LPS Assay for Tissue Factor Biomarker Activity (AID 2283084). The conditions noted are these: primary human HUVEC with PBMC; actives raise or lower the signal. Put shortly:
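ELISA signal for cell-surface Tissue Factor (CD142) was read 24 h after compound dosing of an LPS-stimulated human endothelial–PBMC primary co-culture. Gain or loss of signal was scored relative to DMSO.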

Read-out in assay [14]: Tumor necrosis factor (Homo sapiens) (UniProt P01375)
The assay is described as follows: BSK_LPS_TNFa: BioMAP Diversity Plus: LPS Assay for Tumour Necrosis Factor alpha (TNFa) Biomarker Activity (AID 2283085). The settings on record: primary human HUVEC with PBMC; actives raise or lower the signal. Put shortly: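 Read-out is ELISA of TNFa in primary human endothelial cell–PBMC co-cultures at 24 h after compound. Activity in either direction was fitted against DMSO.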

Read-out in assay [15]: Vascular cell adhesion molecule 1 (VCAM1), VCAM1 (gene 7412)
The assay is described as follows: BSK_LPS_VCAM1: BioMAP Diversity Plus: LPS Assay for Vascular cell adhesion molecule 1 (VCAM1) Biomarker Activity (AID 2283086). The settings on record: primary human HUVEC with PBMC; actives raise or lower the signal. Put shortly:
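HUVEC + PBMC co-culture, LPS system; compound 24 h; VCAM-1 by ELISA; bidirectional fit vs DMSO control; parallel SRB (0.1%, TCA-fixed, 560 nm) for cytotoxicity.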

Read-out in assay [16]: CD38, CD38 (gene 952)
In words: BSK_SAg_CD38: BioMAP Diversity Plus: SAg Assay for CD38 Biomarker Activity (AID 2283087). The conditions noted are these: primary human HUVEC with PBMC; actives raise or lower the signal. Put shortly: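 Human HUVEC plus PBMC co-culture stimulated with superantigen; CD38 measured by ELISA 24 h after chemical dosing. Fluorescence read-out, bidirectional fit against DMSO; cytotoxicity tracked in parallel by SRB and Alamar Blue.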

Read-out in assay [17]: CD40, CD40 (gene 958)
In words: BSK_SAg_CD40: BioMAP Diversity Plus: SAg Assay for CD40 Biomarker Activity (AID 2283088). The conditions noted are these: primary human HUVEC with PBMC; actives raise or lower the signal. Put shortly:
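Compounds were dosed onto a human primary endothelial–PBMC co-culture, and after 24 h CD40 was quantified by ELISA using a fluorescence signal. Activity in either direction was fitted relative to DMSO.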

Read-out in assay [18]: CD69, CD69 (gene 969)
In words: BSK_SAg_CD69: BioMAP Diversity Plus: SAg Assay for CD69 Biomarker Activity (AID 2283089).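 For AC50: cell surface CD69 protein quantified by ELISA with fluorescence detection.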 The conditions noted are these: primary human HUVEC with PBMC; actives raise or lower the signal. Put shortly:
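Endothelial/PBMC co-culture; chemical added; 24 h incubation; CD69 ELISA with fluorescence detection; bidirectional fit vs DMSO.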

Read-out in assay [19]: urokinase plasminogen activator (uPA), PLAU (gene 5328)
The assay is described as follows: BSK_KF3CT_uPA: BioMAP Diversity Plus: KF3CT Assay for urokinase plasminogen activator (uPA) Biomarker Activity (AID 2283075). The conditions noted are these: primary human keratinocytes with fibroblasts; actives raise or lower the signal. Put shortly: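 ELISA readout of uPA, analyzed for signal gain or loss relative to DMSO, from a human primary keratinocyte–foreskin fibroblast co-culture measured 24 h after chemical treatment.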

Read-out in assay [20]: Transforming growth factor beta 1 (TGFb1), TGFB1 (gene 7040)
In words: BSK_KF3CT_TGFb1: BioMAP Diversity Plus: KF3CT Assay for Transforming growth factor beta 1 (TGFb1) Biomarker Activity (AID 2283072). The settings on record: primary human keratinocytes with fibroblasts; actives raise or lower the signal. Put shortly: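 Primary human skin cells (keratinocytes, foreskin fibroblasts) were co-cultured, exposed to test chemical and sampled at 24 h. TGF-b1 levels were measured by ELISA and fitted bidirectionally relative to DMSO.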

The structures appear in SMILES notation. More than one record can exist for a structure, and the calls need not agree. Calls of active or inactive are those of the source. Rule for the calls: active = hit-call score of the fitted dose curve at least 0.9, where 1 is the maximum; inactive = score below 0.9.

E-selectin (Homo sapiens), sequence (P16581 whole entry, looked up): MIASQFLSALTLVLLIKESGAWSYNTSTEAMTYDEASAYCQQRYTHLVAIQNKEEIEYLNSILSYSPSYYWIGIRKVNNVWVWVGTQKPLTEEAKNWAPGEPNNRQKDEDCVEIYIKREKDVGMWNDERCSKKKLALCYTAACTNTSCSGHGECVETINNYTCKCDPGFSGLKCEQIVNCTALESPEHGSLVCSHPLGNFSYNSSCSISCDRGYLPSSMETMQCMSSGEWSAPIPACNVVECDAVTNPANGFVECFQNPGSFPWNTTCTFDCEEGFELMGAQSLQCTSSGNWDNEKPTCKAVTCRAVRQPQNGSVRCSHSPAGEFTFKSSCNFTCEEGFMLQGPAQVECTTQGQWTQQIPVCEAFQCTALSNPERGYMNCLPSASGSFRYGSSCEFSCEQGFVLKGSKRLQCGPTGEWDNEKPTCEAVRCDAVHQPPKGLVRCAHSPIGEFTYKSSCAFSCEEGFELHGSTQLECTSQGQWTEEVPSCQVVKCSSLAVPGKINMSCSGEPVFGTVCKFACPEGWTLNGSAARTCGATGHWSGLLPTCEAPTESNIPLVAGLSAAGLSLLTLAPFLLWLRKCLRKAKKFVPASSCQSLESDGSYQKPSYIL
Tumor necrosis factor (Homo sapiens), sequence (P01375 whole entry, looked up): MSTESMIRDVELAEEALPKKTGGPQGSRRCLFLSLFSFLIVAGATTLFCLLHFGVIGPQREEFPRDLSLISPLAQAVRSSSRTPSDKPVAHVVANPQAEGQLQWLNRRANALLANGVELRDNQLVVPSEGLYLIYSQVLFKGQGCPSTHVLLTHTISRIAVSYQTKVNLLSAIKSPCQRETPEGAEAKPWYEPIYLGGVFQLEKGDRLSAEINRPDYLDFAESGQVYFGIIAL

One may read the AC50 as the midpoint of the concentration-response curve, whichever way the signal moves. As to `FC(F)(F)C(F)(F)C(F)(F)C(F)(F)C(F)(F)C(F)(F)C(F)(F)CCI`, the result in assay [1], in assay [2], in [3], in assay [4], in [5] and in assay [6] was inactive. Further, the result in assay [7], in [8], in assay [9], in assay [10], in [11] and in assay [12] was inactive. Moreover, the result in assay [13], in [14], in assay [15], in assay [16], in assay [17] and in assay [18] was inactive. In assay [3], the AC50 is 3.94 µM (active).

With `O=C(O)C(F)(F)C(F)(F)C(F)(F)C(F)(F)C(F)(F)C(F)(F)C(F)F`, the result in assay [1], in assay [2], in [3], in assay [4], in [19] and in assay [5] was inactive. For the same compound, the outcome in assay [6], in [7], in assay [8], in assay [9], in [10] and in assay [11] was inactive. Moreover, the result in assay [12], in [13], in [14], in assay [15], in assay [16] and in assay [17] was inactive. In addition, the outcome in assay [18] was inactive. The AC50 in assay [7] is 30 µM (active).

For `O=C1C=CC(=O)N1c1ccc(Cc2ccc(N3C(=O)C=CC3=O)cc2)cc1`, the concentration at half-maximal activity (AC50) in assay [1] was 2.69 µM (active); in assay [2], 2.2 µM (active); in assay [20], 3.46 µM (active); in assay [3], 1.99 µM (active); in assay [4] it was 5.44 µM (active); in assay [5], 10.4 µM (active). The AC50 is 12.4 µM (active) in assay [6]; 20 µM (active) in assay [7]; 14.6 µM (active) in assay [8]; 8.38 µM (active) in [9]; 14.9 µM (active) in assay [10]; 5.34 µM (active) in assay [11]. Further, the concentration at half-maximal activity (AC50) in assay [12] is 10 µM (active); in assay [13] it was 5.57 µM (active); in assay [14], 8.82 µM (active); in assay [15] it was 11.1 µM (active); in assay [16], 5.71 µM (active); in [17] it was 12.1 µM (active). In addition, the AC50 in [18] is 6.1 µM (active).

The record behind these values is PubChem BioAssay (EPA / NIEHS).
